Several values for one entry are separate records, joined by “and”; a condition that tells them apart may be missing. Equal entries are not always repeated. Among all 5,500 compounds or so, about 2,000 (36%) were called active. Not shown: some 18% with an inconclusive outcome. Rule as the data show it: active = normalized growth mostly below about 0.91 (no sharp cut-off); inconclusive = no clear call, values can overlap the other calls; inactive = mostly above about 0.92. The list shows a part of the results.
Test: chemical genetic growth profiling, strain panel (AID 1159580);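 also: tested at 20 µM; growth read once vehicle control cultures reached saturation at 30 °C; 1 = growth at the plate median or of vehicle wells; lower values mean less growth of the strain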
Conditions: S. cerevisiae deletion strains, growth OD

Measured: normalized growth

CC(=O)Oc1cccc(O)c1
inactive: locus YAL021C, strain ccr4, hits give low values 1 | locus YAL026C, strain drs2, hits give low values 1.04 | locus YAL030W, strain snc1, hits give low values 1.01 | locus YBL061C, strain skt5, hits give low values 1.02 | locus YBR009C, strain hhf1, hits give low values 1.01 | locus YBR021W, strain FUR4, hits give low values 0.973 | locus YBR023C, strain chs3, hits give low values 1.03 | locus YBR171W, strain sec66, hits give low values 1.03 | locus YBR229C, strain ROT2, hits give low values 1 | locus YBR231C, strain swc5, hits give low values 1.03 | locus YBR279W, strain paf1, hits give low values 1.02 | locus YCL011C, strain gbp2, hits give low values 1.02 | locus YCL016C, strain dcc1, hits give low values 1.01 | locus YCL029C, strain bik1, hits give low values 1.01 | locus YCL069W, strain vba3, hits give low values 1.03 | locus YCR088W, strain abp1, hits give low values 1.02 | locus YDL005C, strain med2, hits give low values 1.03 | locus YDL035C, strain GPR1, hits give low values 1.01 | locus YDL040C, strain nat1, hits give low values 1.02 | locus YDL074C, strain BRE1, hits give low values 0.996 | locus YDL101C, strain DUN1, hits give low values 1.01 | locus YDL134C, strain PPH21, hits give low values 1.01 | locus YDL185W, strain tfp1, hits give low values 1.03 | locus YDL192W, strain arf1, hits give low values 1.02 | locus YDR001C, strain nth1, hits give low values 1.02 | locus YDR069C, strain doa4, hits give low values 1.03 | locus YDR101C, strain arx1, hits give low values 0.996 | locus YDR137W, strain rgp1, hits give low values 1.05 | locus YDR159W, strain sac3, hits give low values 1.05 | locus YDR162C, strain NBP2, hits give low values 1.02 | locus YDR195W, strain ref2 1.03 | locus YDR297W, strain sur2, hits give low values 1.04 | locus YDR318W, strain mcm21, hits give low values 1.01 | locus YDR334W, strain swr1, hits give low values 1.01 | locus YDR335W, strain msn5, hits give low values 1.01 | locus YDR388W, hits give low values 1.02 | locus YDR392W, strain spt3, hits give low values 1.01 | locus YDR502C, strain sam2, hits give low values 1.03 | locus YEL003W, strain gim4, hits give low values 1.02 | locus YEL037C, strain rad23, hits give low values 1.02 | locus YEL061C, strain CIN8 (second series), hits give low values 1.02 | locus YEL061C, strain CIN8, hits give low values 1.01 | locus YER015W, strain faa2, hits give low values 1.02 | locus YER110C, hits give low values 1.03 | locus YER111C, strain swi4, hits give low values 1.02 | locus YER155C, strain BEM2 (second series), hits give low values 1.02 | locus YER155C, strain BEM2, hits give low values 0.996 | locus YER167W, strain BCK2, hits give low values 1 | locus YFR010W, strain ubp6, hits give low values 1.04 | locus YGL078C, strain dbp3, hits give low values 1.02 | locus YGL086W, strain mad1, hits give low values 0.999 | locus YGL167C, strain pmr1, hits give low values 1.02 | locus YGL173C, strain kem1, hits give low values 1.04 | locus YGL227W, strain vid30, hits give low values 1.02 | locus YGL240W, strain doc1, hits give low values 1.02 | locus YGL248W, strain PDE1, hits give low values 1.01 | locus YGL253W, strain hxk2, hits give low values 1.02 | locus YGR078C, strain PAC10, hits give low values 1 | locus YGR135W, strain pre9, hits give low values 1.03 | locus YGR229C, strain SMI1, hits give low values 1 | locus YGR252W, strain gcn5, hits give low values 1.06 | locus YHR013C, strain ard1, hits give low values 1.02 | locus YHR027C, strain rpn1, hits give low values 1.02 | locus YHR030C, strain SLT2, hits give low values 1.01 and 0.949 | locus YHR079C, strain IRE1 (second series), hits give low values 1.01 | locus YHR079C, strain IRE1, hits give low values 0.967 | locus YHR094C, strain hxt1, hits give low values 1.01 | locus YHR129C, strain ARP1, hits give low values 1.01 | locus YHR142W, strain chs7, hits give low values 1.03 | locus YHR200W, strain rpn10, hits give low values 1.02 | locus YIL066C, strain RNR3, hits give low values 1 | locus YIL073C, strain SPO22, hits give low values 1.04 | locus YIL125W, strain kgd1, hits give low values 1.01 | locus YIR030C, strain dcg1, hits give low values 1.01 | locus YJL092W, strain hpr5, hits give low values 1.02 | locus YJL095W, strain BCK1 (second series), hits give low values 1.02 | locus YJL095W, strain BCK1, hits give low values 1.01 and 0.974 | locus YJL115W, strain asf1, hits give low values 1.01 | locus YJL129C, strain trk1, hits give low values 1.04 | locus YJL134W, strain LCB3, hits give low values 1.01 | locus YJL154C, strain vps35, hits give low values 1.02 | locus YJL164C, strain tpk1, hits give low values 1.01 | locus YJL166W, strain qcr8, hits give low values 1.03 | locus YJL168C, strain set2, hits give low values 1.02 | locus YJL187C, strain SWE1 (second series), hits give low values 1.01 | locus YJL187C, strain SWE1, hits give low values 1.02 | locus YJR043C, strain POL32, hits give low values 0.999 | locus YJR066W, strain TOR1, hits give low values 0.96

Reference: PubChem BioAssay AID1159580 (chemical genetic matrix, 2015)
